Structures are written as SMILES. Records with an inconclusive call do not appear. Where a call stands in place of a potency, no number is given. Calls of active or inactive are those of the source. The call rests on the fitted dose curve; in most records, active means well fitted curve in the direction sought with a large enough effect; inconclusive means small, poorly fitted or top-dose-only effect, or another doubt; inactive means no such curve, though single readings can be large; an effect the other way counts as inactive or inconclusive.

In assay [1] the target is Calcium and integrin-binding protein 1 (Homo sapiens) (UniProt Q99828). Put plainly: Primary qHTS for Identification of Calcium Integrin Binding Protein 1 (CIB1) Competitor (AID 1508620).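 Further: GST tagged CIB1 binding a fluorescein labelled alphaIIb integrin peptide tracer; top concentration of the series differs between compounds.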 In short, it runs like this: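 Fluorescence polarization competition: CIB1-GST (1 uM final) preincubated with compound 15 min at room temperature, then FITC-labeled alphaIIb peptide (100 nM final) added for another 15 min. Polarization read at Ex 480/Em 540.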
Sequence of Calcium and integrin-binding protein 1 (Homo sapiens) (Q99828 whole entry, looked up): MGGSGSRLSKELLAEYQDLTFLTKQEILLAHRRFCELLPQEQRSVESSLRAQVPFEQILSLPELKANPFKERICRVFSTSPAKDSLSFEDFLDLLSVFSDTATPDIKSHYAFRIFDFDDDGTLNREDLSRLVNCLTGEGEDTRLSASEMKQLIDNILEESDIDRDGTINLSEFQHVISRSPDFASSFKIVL
For orientation: qHTS replaces the single test concentration by a dilution series.

Assay [2] is described as follows: Primary qHTS for small molecule stabilizers of the endoplasmic reticulum resident proteome: Secreted ER Calcium Modulated Protein (SERCaMP) assay (AID 1508630). Further: potency means the concentration at half of the fitted maximal effect. The method in brief:
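The SH-SY5Y reporter protocol was run at 3 concentrations up to 38.3 uM (primary) or 11 concentrations (follow-up): 16 h compound, 100 nM thapsigargin for 4 h, then extracellular luciferase luminescence.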

Regarding `CC1(C)C(N(O)C(=O)Nc2ccc(Cl)cc2)N(c2ccc(Cl)cc2)C(=O)N1CC(=O)NN=CC=Cc1ccc([N+](=O)[O-])o1` (configuration not stated), the Potency result in assay [1] and in assay [2] was “inactive” in each case.
Turning to `CC[C@H]1OC(=O)[C@H](C)[C@@H](O[C@H]2C[C@@](C)(OC)[C@@H](O)[C@H](C)O2)[C@H](C)[C@@H](O[C@@H]2O[C@H](C)C[C@H](N(C)C)[C@H]2O)[C@](C)(O)C[C@H](C)C(=NOCOCCOC)[C@H](C)[C@@H](O)[C@]1(C)O`, the Potency entry in assay [1] and in assay [2] was “inactive” in each case.
For the compound `CC[C@H](CC#N)OC(=O)N[C@@H](C)c1cccc(NC(=O)Nc2ccc(-c3cnco3)c(OC)c2)c1`, the Potency entry in assay [1] and in assay [2] was “inactive” each time.
For the compound `COc1nc(C)cnc1NS(=O)(=O)c1cccnc1-c1ccc(-c2nnco2)cc1`, the Potency entry in assay [1] and in assay [2] was “inactive” each time.
In the case of `COc1cc2c(cc1Cc1cccc(Cl)c1F)c(=O)c(C(=O)O)cn2[C@H](CO)C(C)C`, the Potency entry in assay [1] and in assay [2] was “inactive” throughout.
Take `CN(C)CC[C@H](CSc1ccccc1)Nc1ccc(S(=O)(=O)NC(=O)c2ccc(N3CCN(Cc4ccccc4-c4ccc(Cl)cc4)CC3)cc2)cc1[N+](=O)[O-]`: the Potency result in assay [1] and in assay [2] was “inactive” each time.
In the case of `COc1cc(Nc2nc3ccccc3nc2NS(=O)(=O)c2ccc(NC(=O)c3ccc(C)c(OC)c3)cc2)cc(OC)c1`, in assay [1], the Potency entry was “inactive”. In assay [2], the Potency was 8.41 µM (active).
Taken in the same sequence, the figures for `C#C[C@]1(O)CC[C@H]2[C@H]3CCc4cc(OC)ccc4[C@H]3CC[C@@]21C` were “inactive” and “inactive”.
Taken in the same sequence, the figures for `CN1CCN(c2ncc(-c3cc(Cl)cc(Cl)c3Cl)c(N)n2)CC1` were “inactive” and “inactive”.
Taken in the same sequence, the figures for `O=C1NC(=O)C(c2cnc3ccccn23)=C1c1cn2c3c(cccc13)CN(C(=O)N1CCOCC1)CC2` were “inactive” and “inactive”.
Consider `Cc1ccc(S(=O)(=O)OCC(=O)Nc2ccc(C(=O)O)c(O)c2)cc1`, for which the Potency result in assay [1] and in assay [2] was “inactive” throughout.
Turning to `Cc1cc(C(C)Nc2ccccc2)c2nc(N3CCOCC3)cc(=O)n2c1` (configuration not stated), the Potency entry in assay [1] and in assay [2] was “inactive” each time.
As to `COc1ccc2cc1Oc1ccc(cc1)C[C@H]1c3cc(c(OC)cc3CCN1C)Oc1c(OC)c(OC)cc3c1[C@H](C2)N(C)CC3`, the Potency entry in assay [1] and in assay [2] was “inactive” each time.
For the compound `Cc1cccc2c1CC[C@H](CN1CCC(c3c(Cl)cccc3Cl)CC1)C[C@@H]2O`, the Potency entry in assay [1] and in assay [2] was “inactive” each time.
In the case of `CCCCCCOC(=O)N=C(N)c1ccc(NCc2nc3cc(C(=O)N(CCC(=O)OCC)c4ccccn4)ccc3n2C)cc1`, the Potency result in assay [1] and in assay [2] was “inactive” throughout.
Take `CNC1CCC(N(Cc2cccc(-c3ccncc3)c2)C(=O)c2sc3ccccc3c2Cl)CC1` (configuration not stated): the Potency result in assay [1] and in assay [2] was “inactive” in each case.
Regarding `O=C(c1ccc(C(=O)N2CCC(N3CCCC3)CC2)c(Nc2ccccc2)c1)N1CCC(N2CCCC2)CC1`, the Potency entry in assay [1] and in assay [2] was “inactive” each time.
For `C[C@H](c1ccc(F)cc1CCCC(=O)O)N(c1cc(F)ccc1F)S(=O)(=O)c1ccc(Cl)cc1`, the Potency result in assay [1] and in assay [2] was “inactive” each time.
Turning to `Cc1ccc(C(=O)N(CCCN)[C@@H](c2oc3cc(Cl)ccc3c(=O)c2Cc2ccccc2)C(C)C)cc1`, the Potency entry in assay [1] and in assay [2] was “inactive” in each case.
Take `Cc1ccccc1-n1c(Cn2nc(-c3cccc(O)c3)c3c(N)ncnc32)nc2cccc(C)c2c1=O`: the Potency result in assay [1] and in assay [2] was “inactive” throughout.
With `Cc1cnc(Nc2cccc(CN3CCOCC3)c2)nc1Nc1cccc(S(=O)(=O)NC(C)(C)C)c1`, the Potency result in assay [1] and in assay [2] was “inactive” each time.
`CCOC(=O)[C@H]1O[C@H]1C(=O)N[C@@H](CC(C)C)C(=O)NCCC(C)C`: the Potency entry in assay [1] and in assay [2] was “inactive” each time.
Take `O=C1NC(=O)C(=Cc2ccc(-c3ccc(F)cc3O)o2)S1`: the Potency entry in assay [1] and in assay [2] was “inactive” throughout.
Consider `O=C(O)C1=CO[C@@H](O[C@@H]2O[C@H](CO)[C@H](O)[C@H](O)[C@H]2O)[C@@H]2C(CO)=CC[C@H]12`, for which the Potency result in assay [1] and in assay [2] was “inactive” each time.
For `NC(=O)c1noc([C@H](CCCC2CCCCC2)CC(=O)NO)n1`, the Potency entry in assay [1] and in assay [2] was “inactive” throughout.
In the case of `CC(C)CN(C[C@@H](O)[C@H](Cc1ccccc1)NC(=O)O[C@H]1CO[C@H]2OCC[C@H]21)S(=O)(=O)c1ccc(N)cc1`, the Potency entry in assay [1] and in assay [2] was “inactive” each time.
With `Cc1ccccc1C(=O)c1ccc(Nc2ccc(Br)cc2N)cc1Cl`, the Potency result in assay [1] and in assay [2] was “inactive” each time.
For `OC[C@H]1O[C@@H](Oc2ccc(O)cc2)[C@H](O)[C@@H](O)[C@H]1O`, the Potency result in assay [1] and in assay [2] was “inactive” throughout.
As to `NC(=O)c1ncn([C@@H]2O[C@H](CO)[C@@H](O)[C@@H]2O)n1`, the Potency result in assay [1] and in assay [2] was “inactive” each time.
With `COc1nccc(-c2c(-c3ccc(F)cc3)ncn2C2CCC(O)CC2)n1` (configuration not stated), the Potency result in assay [1] and in assay [2] was “inactive” in each case.
Regarding `O=C1C(c2c(O)[nH]c3ccccc23)=Nc2ccccc21`, the Potency result in assay [1] and in assay [2] was “inactive” each time.
In the case of `CC1(COc2ccc3c(c2)ncn3-c2ccc3cccc(N4CCC(N)CC4)c3n2)COC1`, the Potency result in assay [1] and in assay [2] was “inactive” in each case.
On to `CC[C@@H]([C@H](C)O)n1ncn(-c2ccc(N3CCN(c4ccc(OCC5CO[C@@](Cn6cncn6)(c6ccc(F)cc6F)C5)cc4)CC3)cc2)c1=O` (some centres not stated), for which the Potency entry in assay [1] and in assay [2] was “inactive” throughout.
For `COc1ccc(CCN(C)CCCOc2ccc(S(=O)(=O)c3[nH]c4ccccc4c3C(C)C)cc2)cc1OC`, the Potency result in assay [1] and in assay [2] was “inactive” throughout.
Consider `CCOC(=O)[C@@H](N)CCC(=O)N[C@@H](CSCc1ccccc1)C(=O)N[C@@H](C(=O)OCC)c1ccccc1`, for which the Potency entry in assay [1] and in assay [2] was “inactive” in each case.
`Cc1ccccc1C(C(=O)NC1CCCCC1)N(C(=O)CNc1ccc(C#N)cc1)c1cccc(F)c1` (configuration not stated): the Potency result in assay [1] and in assay [2] was “inactive” throughout.

Values taken from PubChem BioAssay (NCATS).
